Screens (PubChem)
Hits are enriched below; roughly 4.6% of the tested compounds scored in any of these assays.
D1 PAM = Potentiators of Human D1 Dopamine Receptor: qHTS; HEK293 TREx D1 cells, calcium flux, dopamine EC20 potentiation; potentiation, % at 10 µM; actives 0.036% (n = 360,000); in the data active means potentiation above about 30%; further: 0% is about no effect
Epigenetic derep = Quantitative High-Throughput Screen for Regulators of Epigenetic Control; murine LDR cells, GFP reporter derepression, 30 h; actives 0.2% (n = 280,000); Potency, µM (titrated, usually from 53.9 µM), for the others: top-dose GFP activation, most hits filed as activators; AID 1865, 2009; active means well fitted activation curve with a large enough effect; further: potency means the concentration at half of the fitted maximal effect; % of control where 0% means no effect; nearly all actives have a fitted effect of over 60% in size
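Derepression of a silenced CMV-GFP reporter in murine LDR cells is scored by enumerating GFP-positive cells with a laser-scanning microplate cytometer after 30 hours of treatment at 37 C.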
TRHR PAM = qHTS for Small Molecule Agonists and Allosteric Enhancers of Human TRH Receptor: Primary Screen for Enhancers. AID 493056, 2011. TRHR cells, fluo-8 calcium fluorescence, EC20 TRH enhancement. Thyrotropin-releasing hormone receptor (Homo sapiens), P34981. actives 0.66% (n = 360,000). enhancement, % at 2 µM; in the data active means enhancement above about 30%; further: 0% is about no effect
Target sequence (P34981 whole entry, looked up): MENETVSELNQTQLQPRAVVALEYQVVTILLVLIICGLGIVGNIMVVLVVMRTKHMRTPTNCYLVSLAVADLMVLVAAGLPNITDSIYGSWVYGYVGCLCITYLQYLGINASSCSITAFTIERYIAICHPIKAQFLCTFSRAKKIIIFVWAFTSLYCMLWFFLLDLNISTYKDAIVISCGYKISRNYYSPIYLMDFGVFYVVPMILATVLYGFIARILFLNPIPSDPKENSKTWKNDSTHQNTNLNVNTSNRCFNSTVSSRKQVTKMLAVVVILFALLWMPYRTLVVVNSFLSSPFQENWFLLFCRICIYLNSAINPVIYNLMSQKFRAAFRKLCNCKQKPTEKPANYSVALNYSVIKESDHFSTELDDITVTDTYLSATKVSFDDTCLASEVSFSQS
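Enhancer read-out: after compound pinning and an initial kinetic agonist-mode read, an EC20 of TRH (10 nM final) was injected and fluo-8 calcium signal (Ex 480/Em 530) followed at 1 s/cycle for 100 cycles in TRHR-expressing cells.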
D1 ag = Allosteric Agonists of the Human D1 Dopamine Receptor: qHTS | D(1A) dopamine receptor (Homo sapiens), P21728 | HEK293 T-REx D1 cells, calcium flux, agonist mode | activation, % at 2 µM | actives 1% (n = 360,000) | AID 504660, 2011; further: 0% is about no effect
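Tetracycline-induced HEK293 TREx D1 cells, force-coupled to calcium signalling, were dye-loaded with a no-wash calcium kit. Compound was pin-added after a 10 s baseline. Fluorescence was read kinetically at 1 cycle/s for 180 s, with calcium rises flagged as agonism.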
D1 antag = Antagonist of Human D 1 Dopamine Receptor: qHTS; activity change, negative = inhibition, % at 10 µM; actives 3.2% (n = 360,000); D(1A) dopamine receptor (Homo sapiens), P21728; HEK293 TREx D1 cells, calcium flux, dopamine EC80; active compounds read low; in the data active means activity change below about -30%; further: on the % scale 0 is the no-effect control and ±100 the full control effect
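Tetracycline-induced HEK293 Trex D1 cells, force-coupled to calcium, dye-loaded; compounds added and read 180 s, then EC80 dopamine added and calcium flux tracked kinetically another 180 s.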
TRHR agonist = qHTS for Small Molecule Agonists and Allosteric Enhancers of Human TRH Receptor: Primary Screen for Agonists; Thyrotropin-releasing hormone receptor (Homo sapiens), P34981; TRHR cells, calcium flux fluo-8, FDSS agonist mode; activation, % at 2 µM; actives 0.18% (n = 360,000); further: 0% is about no effect
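Fluo-8-loaded TRHR cells; 10 s baseline, compound added, kinetic Ca2+ fluorescence read 1/s, agonist mode.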
The depositor's hits bear a star; x = not tested or not shown; [ ] = another dose, or the depositor's remark. Unless noted, no stated cut-off is given here; in the data, active means activation above about 30%; inactive means the rest.

SMILES	D1 PAM	Epigenetic derep	TRHR PAM	D1 ag	D1 antag	TRHR agonist
CC(=O)Nc1ccc(NC(=O)C(C)OC(=O)c2c(C)nn(-c3ccccc3)c2Cl)cc1 (centres undefined)	x	x	-0.8	1.9	-0.9	0.0
O=C(Nc1ccccc1F)C(=Cc1sc(N2CCOCC2)nc1-c1ccccc1)C(=O)Nc1ccccc1F	-2.4	14.1µM*	-5.8	23.9	4.7	14.7
COc1ccc2oc(=O)c(-c3nc(-c4cc(OC)c(OC)c(OC)c4)no3)cc2c1	2.6	-2.3%	30.9*	2.1	-4.1	0.2
Cc1cccc(C)c1OCCCn1c(CCNC(=O)C2CCCCC2)nc2ccccc21	-1.9	-4.1%	-6.3	10.0	20.8	-2.2
CC(C)(N=NC(C)(C)C(=N)N)C(=N)N	x	-1.3%	x	x	x	x
Cc1ccc(Nc2ccc(NCc3ccccc3)nn2)cc1C	-9.0	-1.0%	9.9	7.5	-43.6*	0.4
C#CC[N+]1(CC#Cc2ccccc2)CCCC1	-2.0	-2.7%	-4.6	-0.6	-52.0*	0.2
O=C1C(Cl)=C(Nc2ccccc2)C(=O)c2ccccc21	-6.9	-1.8%	-17.7	6.8	-57.8*	-0.7
Cn1cc(-c2cc3n(n2)CCC(=O)N3CCCC(=O)NCc2ccccc2)c2ccccc21	-2.5	8.5%	0.9	2.0	8.1	-1.2
Cc1ccc2c(c1)-c1c(c(C(=O)NCCc3ccccc3)nn1C)CS2	-0.3	1.6%	4.0	7.4	-3.7	-1.4
O=C1C=CC2(OCCCO2)C(Br)=C1CO	x	2.0%	x	x	x	x
COc1ccc(C=O)cc1Cn1cnc2c(cnn2C)c1=O	1.2	-6.0%	3.8	1.2	-36.4*	1.1
CCn1c(SCC(=O)Nc2cc(C)ccc2F)nnc1-c1ccccc1O	-5.2	0.0%	7.7	1.8	-11.4	-0.8
COc1ccc(NC(=O)C(=O)c2cc(C)n(-c3ccc(C)cc3)c2C)cc1Cl	-1.9	10.1%	-1.6	3.7	-52.9*	-0.2
O=[N+]([O-])c1ccc(/C=C/C2=NN(c3ccccc3)C(c3ccco3)C2)cc1 (centres undefined)	-1.4	0.794µM*	-3.3	212.8*	-67.6*	-0.3
CC(=O)c1c(C)[nH]c(C(=O)NCc2ccco2)c1C	-8.3	-2.6%	-0.8	1.6	-64.5*	-0.2
COC(=O)CNC(=O)C1CCN(c2nc(C)cc(C)n2)CC1	-1.5	-1.1%	-4.6	7.0	5.2	0.3
O=C(CN1C(=O)N/C(=C\c2ccccc2OCc2ccc(C(=O)O)cc2)C1=O)Nc1ccc(F)cc1	x	x	0.2	3.1	-5.2	0.5
CN(CCCNC(=O)c1cc2c(=O)n(C)c3ccccc3c2s1)Cc1ccccc1	-1.4	0.3%	-0.2	0.5	-12.5	-0.7
CCCOc1cc(NCc2ccccc2)c2ncn(C(C)C)c2c1	15.5	x	6.3	32.8*	42.6	0.4
CCCCOc1ccc(/C(O)=C2/C(=O)C(=O)N(CCCOC)C2c2ccncc2)cc1C (centres undefined)	-4.2	-1.1%	-2.3	1.2	-37.7*	0.2
Cc1ccc(-n2nc(C)c3c(C(=O)O)cc(C)nc32)cc1	-5.0	4.7%	4.0	0.0	-49.6*	0.4
COc1ccc(-c2nnc(SCC(=O)Nc3cc(F)ccc3C)o2)cc1	x	1.5%	13.4	12.4	-38.7*	-1.1
Cc1cc(C)c(S(=O)(=O)NCc2ccc3c(c2)OCO3)c(C)c1	-6.2	x	3.8	7.9	-35.7*	-1.5
Cc1nc2sc(C(c3ccco3)N3CCC(C)CC3)c(O)n2n1 (centres undefined)	2.1	-1.0%	-1.9	1.0	-7.5	0.2
SMILES	D1 PAM	Epigenetic derep	TRHR PAM	D1 ag	D1 antag	TRHR agonist
COc1ccc(CCNC(=O)C2CC(c3ccc([N+](=O)[O-])cc3)=NO2)cc1 (centres undefined)	-4.8	-1.1%	-0.4	7.3	-3.1	-0.3
COC(=O)NC(c1cccc(C)c1)[C@]1(C(C)=O)CCCC1=O (some centres undefined)	x	0.0%[10.1 µM]	x	x	x	x
COc1ccc(Nc2c3c(nc4ccccc24)CCC3)cc1	-10.8	x	4.0	7.5	-26.4	0.5
Cc1cc2c(c(=O)n1-c1ccccc1)C1O[C@](c3ccsc3)(Cc3cc(C#N)ccc31)O2	3.5	x	-1.1	0.4	-7.9	0.1
CCCCN(C)C(=O)c1ccc2c(c1)NC(=O)C(CC(C)C)N2 (centres undefined)	0.2	0.6%	1.8	-3.2	18.3	0.0
CC(=O)c1[nH]c(C)c(C(=O)NCc2ccc(Cl)cc2)c1C	-1.2	1.4%	-3.1	38.8*	2.3	-0.7
CC(NC(=O)c1ccc2c(c1)N(Cc1ccc(Cl)cc1)C(=O)c1ccccc1S2=O)c1ccccc1 (centres undefined)	-5.9	0.8%	-0.8	8.2	-34.7*	1.1
CC(=O)c1ccc(NC(=O)CN2C(=O)COc3ccc(Cl)cc32)cc1	-3.0	0.8%	-1.2	4.8	1.3	1.0
c1ccc(Cn2nnc3c(N4CCC5(CC4)OCCO5)ncnc32)cc1	-6.7	-0.1%	-2.2	-2.0	-3.7	-0.1
CCOc1cc2c(cc1/C=C/c1noc(C)c1[N+](=O)[O-])OC(C)C2 (centres undefined)	6.5	x	5.0	74.1*	-17.4	96.7*
Cc1ccc2c(c1)c1c(c(=O)n(-c3ccccc3C)c(=O)n1CC(=O)c1ccc(Cl)cc1)n2C	-1.9	-1.5%	1.6	3.7	-32.4*	-0.3
CC(C)C(=O)NC(c1ccco1)c1ccc2cccnc2c1O (centres undefined)	-3.4	3.55µM*	6.0	0.2	6.4	0.5
O=c1c2cc3c(cc2n(Cc2cccc(Cl)c2)c(=O)n1Cc1nc(-c2ccccc2)no1)OCO3	-2.6	1.3%	-3.8	2.8	-51.8*	0.8
CS(=O)(=O)c1ccc(Cn2c3c(c4cc(F)cc(F)c42)CCC[C@H]3CC(=O)O)cc1	x	-0.4%	x	x	x	x
Clc1ccc(Cn2nnc(-c3ccc(CN4CCOCC4)cc3)n2)cc1	-4.2	-1.0%	-5.4	8.9	4.1	-0.6
O=C(CN1CCN(c2nc(-c3ccccc3)cs2)CC1)Nc1ccc2c(c1)OCO2	-8.7	0.0%	-2.6	1.8	-32.4*	-0.1
O=S(=O)(Nc1ccc(N2CCOCC2)nn1)c1ccccc1	-1.6	-7.3%	13.4	1.9	-47.1*	0.0
CCOC(=O)C1CCN(C(c2cccc(OC)c2)c2sc3nc(C)nn3c2O)CC1 (centres undefined)	-9.4	-0.8%	2.6	-0.1	-30.6*	0.5
Cc1nc2sc(C(c3ccco3)N3CC(C)OC(C)C3)c(O)n2n1 (centres undefined)	6.7	-1.1%	30.9*	0.0	4.1	-0.2
COc1ccc(CC(=O)N/N=C(\C)c2cccnc2)cc1	-1.8	x	0.2	2.2	4.7	0.2
COc1cc(NC(=O)c2cc3ccccc3cc2O)c(OC)cc1Cl	-10.5	2.1%	-15.3	16.6	-57.5*	5.2
CC1CCN(c2nn3c(=O)c(C(=O)NC(C)C)cnc3s2)CC1	-1.8	-0.9%	2.5	-0.7	3.0	0.3
